Lassa entry inh = blocks Lassa virus binding to or entry into cells. Lassa virus pseudotype entry inhibition, cell reporter. Potency, µM (top dose mostly 37.9 µM), hits mostly inhibitors. hit rate 1.2% among 300,000; calls by dose curve; tested in HEK293 cells; further: nearly all actives have a fitted effect of over 50% in size
FMDV antiviral = foot and mouth disease virus antiviral activity; FMDV antiviral cell-based qHTS; Potency, µM (top dose mostly 57.9 µM), most hits filed as inhibitors; hit rate 1.2% among 410,000; calls by dose curve; tested in HEK293T cells; further: read-out not given here; nearly all actives have a fitted effect of over 45% in size
HCMV inh = inhibitors of human cytomegalovirus; AID 1259415; hit rate 4.5% among 410,000; HFF cells, HCMV-luciferase reporter, 72 h; stronger effect = lower value; activity change, negative = inhibition, % at 57.5 µM; in the data active means activity change below about -60%; inconclusive means no clear call, values can overlap the other calls; inactive means above about -39%
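Screen run at 2 compound doses on HFFs infected with reporter HCMV, MOI 1 PFU/cell. Luciferase activity from cell lysates at 72 h post infection gave inhibition relative to buffer-only and Salinomycin wells.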
HCV inhibitor = inhibitors of hepatitis C virus infection; Huh7.5.1 HCVcc-Cre infection, luciferase reporter, 44 h; Potency, µM (titrated, usually from 41.8 µM), hits mostly inhibitors; hit rate 3.4% among 340,000; AID 651820; active means well fitted inhibition curve with a large enough effect; inconclusive means small, poorly fitted or top-dose-only effect, or another doubt; inactive means no such curve, though single readings can be large or run the other way
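Seed cells (1,000/well) for 4 h; treat with compound and infect with HCVcc-Cre, moi about 0.5. Incubate 44 h, then detect luciferase activity.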
Marburg entry inh = inhibitors of Marburg virus binding or cell entry; Marburg virus pseudotyped entry inhibition, cell reporter; Potency, µM (series often up to 37.8 µM), hits mostly inhibitors; AID 540276; hit rate 1.8% among 300,000; calls by dose curve; tested in HEK293 cells
Large screens that a line does not name were inactive; ! = a repeat was not active. Rows were chosen to be rich in hits. Some 7.9% of all compounds tested hit in one or more screens of this group.

CCOc1ccc(-n2ccnc(SCC(=O)NCc3cccc(OC)c3)c2=O)cc1	HCV inhibitor inconclusive
CCc1cc(C(=O)N2CCCC(C(=O)c3ccc(Oc4ccccc4)cc3)C2)n(C)n1 (configuration not stated)	FMDV antiviral inconclusive, HCMV inh inconclusive, HCV inhibitor inconclusive, Marburg entry inh 11.2µM
O=C(Nc1nc2ccccc2[nH]1)c1ccc(S(=O)(=O)N2CCOCC2)cc1	none (no result: Lassa entry inh, Marburg entry inh)
Cc1ccc2nc(NC(=O)CSCC(=O)OCC(=O)c3ccc(Br)cc3)sc2c1	Lassa entry inh 7.9µM, FMDV antiviral 7.9µM, Marburg entry inh 3.2µM
O=C(c1ccc(Br)cc1)C(CN1CCOCC1)c1ccccc1 (configuration not stated)	Lassa entry inh inconclusive, FMDV antiviral 18µM, Marburg entry inh inconclusive
CCCCN(C)CCNC(=O)c1cc(=O)[nH]c2ccc(S(=O)(=O)N3CCCCCC3)cc12	none (no result: HCV inhibitor, Marburg entry inh)
COc1cc(OC)cc(C(=O)NC(=S)Nc2cc3oc4ccccc4c3cc2OC)c1	Lassa entry inh inconclusive, HCV inhibitor 1.8µM, Marburg entry inh inconclusive
CCN(CC)S(=O)(=O)c1ccc2oc(C(=O)NCc3ccc(F)cc3)c(C)c2c1	Lassa entry inh 5.8µM, FMDV antiviral inconclusive, HCMV inh inconclusive, HCV inhibitor inconclusive, Marburg entry inh inconclusive
O=C(Nc1sc2c(c1-c1nc3ccccc3[nH]1)CCCC2)C1CCCC1	HCV inhibitor inconclusive
CC1CC1C(=O)OCC(=O)NC(=O)NC12CC3CC(CC(C3)C1)C2 (configuration not stated)	Marburg entry inh inconclusive
c1ccc2c(N3CCCCC3)nc(N3CCCCC3)nc2c1	Lassa entry inh inconclusive, FMDV antiviral inconclusive
O=C(C[C@@H]1C/C=C/CC[C@H](Cc2ccc(F)cc2)C(=O)OC[C@@H](Cc2ccccc2)NC1=O)N[C@H](CO)Cc1ccccc1	HCMV inh -98.5, HCV inhibitor inconclusive (no result: Lassa entry inh, Marburg entry inh)
O=C(O)c1ccc(/C=C/C(=O)c2ccc3c(c2)OCCCO3)cc1	Lassa entry inh inconclusive, FMDV antiviral 10µM, Marburg entry inh inconclusive
COc1ccc(/C=C2\CN(Cc3ccccc3)C/C(=C\c3ccc(OC)cc3)C2=O)cc1	Lassa entry inh 7.9µM, FMDV antiviral inconclusive, Marburg entry inh inconclusive
N#Cc1c(-c2ccccc2)cc(-c2ccccc2)nc1SCC(=O)Nc1ccc(Cl)cc1	none (no result: HCV inhibitor)
COc1ccccc1Oc1ccc2c(c1)C(=O)N(c1cccc(O)c1)C2=O	Lassa entry inh inconclusive
COc1cccc(NC(=O)Cc2cccs2)c1	none
Cc1ccc(OCCn2cc(C(=O)C3CCCCC3)c3ccccc32)cc1	Lassa entry inh inconclusive, HCMV inh -101.0 (no result: HCV inhibitor)
COc1ccc(CC(=O)NCc2nc3cccnc3n2Cc2ccc(C)cc2)cc1	HCMV inh inconclusive (no result: HCV inhibitor, Marburg entry inh)
Cc1ccc(C)c(S(=O)(=O)N2CCN(c3nc(-c4cccnc4)nc4ccccc34)CC2)c1	FMDV antiviral inconclusive, HCV inhibitor 11µM (no result: Lassa entry inh, Marburg entry inh)
CC(Sc1nc(C(C)(C)C)cc(-c2ccccc2)c1C#N)C(=O)Nc1ccccc1 (configuration not stated)	HCMV inh -64, Marburg entry inh inconclusive
O=C(CSc1nc2ccccc2s1)N1CCCCC1	none (no result: FMDV antiviral)
COC(=O)Nc1ccc(S(=O)(=O)N2CCCc3cccc(O)c32)cc1	HCV inhibitor 11µM (no result: Lassa entry inh, Marburg entry inh)
CC(CCc1ccc(O)cc1)NCCC(c1ccccc1)c1ccccc1 (configuration not stated)	Lassa entry inh inconclusive, HCV inhibitor 14µM, Marburg entry inh 7.1µM
C=CC[C@@H]1C=C(C(=O)OC)N(C(=O)C(F)(F)F)[C@@H](c2ccccc2Br)[C@@H]1C	none (no result: Lassa entry inh, FMDV antiviral, HCMV inh, HCV inhibitor)
CCN(CC)S(=O)(=O)c1ccc2c(c1)N(CC(=O)N1CCCC1)C(=O)CO2	Marburg entry inh inconclusive
CC(C)c1ccc(C(CC(=O)c2ccc(Cl)cc2)C(=O)O)cc1 (configuration not stated)	Marburg entry inh inconclusive
COc1cc(=O)n2c(c1C(=O)NCc1ccc3c(c1)OCO3)CCN(C(=O)c1ccccc1F)CC2	none (no result: Lassa entry inh, HCMV inh, HCV inhibitor, Marburg entry inh)
FC(F)(F)c1cnc(N2CCCN(C(=S)Nc3ccccc3)CC2)c(Cl)c1	Lassa entry inh inconclusive, FMDV antiviral inconclusive, HCMV inh -84.9, HCV inhibitor inconclusive, Marburg entry inh inconclusive
COc1ccccc1NS(=O)(=O)c1cccc(NC(=O)Nc2ccc(Cl)cc2)c1	Lassa entry inh 6.3µM, FMDV antiviral inconclusive, HCMV inh -85, HCV inhibitor inconclusive, Marburg entry inh inconclusive
Oc1cccc(/C=C/c2ccc3cccc(O)c3n2)c1	Lassa entry inh inconclusive, HCV inhibitor inconclusive, Marburg entry inh inconclusive
Cc1cc(SCC(=O)Nc2ccc(Cl)cc2)nc2ccccc12	Marburg entry inh inconclusive (no result: HCV inhibitor)
CN1OC[C@@H]2CN(C(=S)NCCc3ccccc3)[C@H](c3ccc(N4CCCCC4)cc3)C[C@@H]21	none (no result: Lassa entry inh, HCV inhibitor, Marburg entry inh)
CC1CCC2C(=O)N(c3ccc(Cc4ccncc4)cc3)C(=O)C2C1 (configuration not stated)	Lassa entry inh inconclusive, FMDV antiviral inconclusive, HCMV inh -75, HCV inhibitor inconclusive, Marburg entry inh inconclusive
CC(=O)Nc1ccc(S(=O)(=O)NCCC(=O)OCC(=O)c2cc(C)ccc2C)cc1	none
COc1cccc(-c2nc(-c3ccccc3)no2)c1	Lassa entry inh 14µM, Marburg entry inh inconclusive
CO[C@H]1[C@H](NC(=O)c2ccco2)c2ccccc2C12CCN(Cc1cnc(N(C)C)s1)CC2	none (no result: Lassa entry inh, HCMV inh, HCV inhibitor, Marburg entry inh)
O=C(/C=C/c1ccccc1)c1c(O)n(CCc2ccccc2)c(=O)[nH]c1=O	FMDV antiviral 13µM, Marburg entry inh inconclusive
CCOC(=O)N1CCN(S(=O)(=O)c2ccc(OCC(=O)OC)cc2)CC1	HCMV inh -77.7 (no result: FMDV antiviral)
CCOc1ccc(CCNC(c2nnc(-c3ccccc3)o2)c2ccccc2Cl)cc1OCC (configuration not stated)	Marburg entry inh inconclusive (no result: HCV inhibitor)
CCN1/C(=C/c2cc[n+](C)cc2)C=Cc2cc(C)ccc21	Lassa entry inh inconclusive, FMDV antiviral 5µM, HCMV inh -100, HCV inhibitor 5µM, Marburg entry inh inconclusive
O=C(CCl)N1c2ccccc2CCc2ccccc21	HCMV inh -102 (no result: Lassa entry inh, FMDV antiviral, HCV inhibitor, Marburg entry inh)
OCC1(CCOc2ccccc2)CCN(Cc2ccc(OC(F)F)cc2)CC1	HCV inhibitor 13µM, Marburg entry inh inconclusive
Cc1nn(CC(=O)OCC(=O)Nc2cccc(S(N)(=O)=O)c2)c(C)c1[N+](=O)[O-]	none (no result: Lassa entry inh, Marburg entry inh)
CCC(C)N(CC(=O)Nc1cccc(C)c1C)C(=O)CCl (configuration not stated)	Lassa entry inh 3.16µM, FMDV antiviral 15.8µM, HCV inhibitor 1.26µM (no result: HCMV inh)
CC(c1ccccc1)n1c(SCC(=O)N2CC(=O)Nc3ccccc32)nc2ccccc2c1=O (configuration not stated)	Lassa entry inh inconclusive, FMDV antiviral inconclusive, HCMV inh -81, HCV inhibitor inconclusive, Marburg entry inh inconclusive
FC(F)Oc1ccc(-c2csc(=Nc3cccnc3)n2CC2CCCO2)cc1 (configuration not stated)	Lassa entry inh inconclusive, FMDV antiviral 8.91µM, HCMV inh -76.5, HCV inhibitor 11.2µM, Marburg entry inh inconclusive
C[C@@H]1O[C@@H](O[C@H]2C[C@@H](O)[C@]3(CO)[C@H]4[C@H](O)C[C@]5(C)[C@@H](C6COC(=O)C6)CC[C@]5(O)[C@@H]4CC[C@]3(O)C2)[C@H](O)[C@H](O)[C@H]1O (some centres not stated)	Lassa entry inh 1.6µM, FMDV antiviral inconclusive, HCMV inh -97, HCV inhibitor 1µM!, Marburg entry inh inconclusive
COc1ccc(-c2ccc3[nH]c4c(c3c2)CCN2C(=O)[C@@H]([C@H](C)O)[C@@H](N(C)C(=O)Nc3cc(Cl)cc(Cl)c3)C[C@@H]42)cc1	none (no result: Lassa entry inh, HCV inhibitor, Marburg entry inh)
CCCNS(=O)(=O)c1ccc(OCC(=O)N2CCN(Cc3ccc4c(c3)OCO4)CC2)cc1	Lassa entry inh inconclusive, HCMV inh inconclusive, HCV inhibitor inconclusive

Source: PubChem BioAssay
